Screening data deposited in PubChem BioAssay by National Center for Advancing Translational Sciences (NCATS).
B2AR arrestin ag: agonists recruiting beta-arrestin to human beta2-adrenergic receptor; P07550; HTLA Tango cells, beta-arrestin recruitment, luciferase luminescence, 18 h; Potency, µM (series often up to 46.1 µM), hits mostly activators; 44,000 tested, under 10 active; AID 1347077;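 also: potency is read from the fitted curve at half-maximal effect; 0% = DMSO and full agonism = EC100 isoproterenol or metaproterenol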
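Tango cell line, 1% FBS DMEM; cpd titration up to 46 microM; 18 hr, 37 degrees C, 5% CO2. Luciferin/ATP substrate mix added, 15 min RT, luminescence. %Activity, CRC fitting, curve-class categorization.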
HTT-AS act: HTT-AS promoter activation; 0.24% of 48,000 active; Potency, µM (highest dose often 57.5 µM), without a hit: top-dose activity change, positive = activation, usual class: activators; HEK293 HTT-AS promoter firefly luciferase reporter, 24 h; response scale: percent change from vehicle, -100% = no light; also: potency is read from the fitted curve at half-maximal effect; nearly all actives have a fitted effect of over 55% in size
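Firefly luciferase readout (Dual-Glo, 10 min RT) after 24 h, 37 °C compound exposure (final up to 57.5 uM) of HEK293 reporter cells cultured 24 h beforehand; PTC124 at 50 uM final as control inhibitor; activity scaled vehicle 0%, zero RLU -100%.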
GPR32 ag: agonists of human resolvin D1 receptor DRV1 (GPR32); CHO-K1 GPR32 beta-arrestin PathHunter luminescence, 90 min; zero percent set by DMSO-only wells; 2.5% of 48,000 active; activation, % at 76.9 µM; AID 1346428; O75388;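 active = activation of at least 60% and not above a set upper limit, about 1 call in 100 departs from these limits; inconclusive = activation of 40% to 60%, or above that upper limit; inactive = activation under 40%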; also: 0% is about no effect
Target sequence (O75388 whole entry, looked up): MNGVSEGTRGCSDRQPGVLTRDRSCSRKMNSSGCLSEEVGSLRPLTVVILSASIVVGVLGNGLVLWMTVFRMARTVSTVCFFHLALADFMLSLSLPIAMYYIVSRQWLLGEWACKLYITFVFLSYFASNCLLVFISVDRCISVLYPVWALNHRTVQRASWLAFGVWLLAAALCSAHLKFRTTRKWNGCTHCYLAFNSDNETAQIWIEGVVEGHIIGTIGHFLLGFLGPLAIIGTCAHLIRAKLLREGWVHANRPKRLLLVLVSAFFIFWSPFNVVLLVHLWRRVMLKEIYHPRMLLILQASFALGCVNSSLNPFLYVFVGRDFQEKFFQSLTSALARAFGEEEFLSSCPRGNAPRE
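Step 1: seed CHO-K1 GPR32 beta-arrestin cells, 2,500/well, overnight at 37 °C. Step 2: add compounds, 90 min at 37 °C. Step 3: detection reagent, 1 h ambient, then luminescence.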
FH mod: Identification of activators of human fumarate hydratase by quantitative high-throughput screening | 0.22% of 54,000 active | Potency, µM (titrated, usually from 79.9 µM), for the others: top-dose activity change, negative = inhibition, usual class: inhibitors | FH coupled MDH/diaphorase resazurin fluorescence, 15 min | Fumarate hydratase, mitochondrial (Homo sapiens), P07954; also: potency is read from the fitted curve at half-maximal effect; % is scaled to controls: 0 for no effect and ±100 for the full control effect; the screen sought activators but most active calls are inhibition curves; nearly all actives have a fitted effect of over 45% in size
GALC G270D up: raises human GALC G270D mutant activity in cells | AID 1159614 | 0.1% of 45,000 active | 145M-Twi-hGALC-G270D cells, HMU-beta-Gal fluorescence, 48 h | Potency, µM (titrated, usually from 57.5 µM), usual class: activators; also: potency is read from the fitted curve at half-maximal effect; 0% is about no effect; nearly all actives have a fitted effect of over 65% in size
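qHTS, 1536-well; 145M-Twi-hGALC-G270D cells (WT line also made) in DMEM/F12 + 10% FBS; compound incubation on live cells; HMU-β-gal 0.1 mM final, pH 5.2, NaTC; carbonate stop; fluorescence increase = enhanced residual activity.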
HTT promoter inh: HTT promoter inhibition; Potency, µM (series often up to 57.5 µM), inactives show at the top dose activity change, negative = inhibition, usual class: inhibitors; HEK293 HTT promoter firefly luciferase reporter, 24 h; 0.93% of 48,000 active; also: potency is read from the fitted curve at half-maximal effect; nearly all actives have a fitted effect of over 50% in size
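Firefly luciferase readout (Dual-Glo, 10 min RT) after 24 h, 37 °C compound exposure (final up to 57.5 uM) of HEK293 reporter cells cultured 24 h beforehand; PTC124 at 50 uM final as control inhibitor; activity scaled vehicle 0%, zero RLU -100%.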
An asterisk follows results filed as active; i = inactive; ? = inconclusive; nt = no result shown; ! = repeats disagree; [ ] = remark or other dose. Rows were chosen to be rich in hits. Some 3.7% of all compounds tested hit in one or more screens of this group. Unless noted, calls follow the shape of the dose curve; as a rule, active = well fitted curve in the direction sought with a large enough effect; inconclusive = small, poorly fitted or top-dose-only effect, or another doubt; inactive = no such curve, though single readings can be large; an effect the other way counts as inactive or inconclusive.

SMILES	B2AR arrestin ag	HTT-AS act	GPR32 ag	FH mod	GALC G270D up	HTT promoter inh
CC(C)(C)c1ccc(C(=O)Nc2ccc3nc(SCC(=O)N4CCCC4)sc3c2)cc1	i	-86.0%	24.6	?	i	14.1µM*
CC1CCCN(C(=O)c2cc3c(Cl)nc4ccccc4c3s2)C1 (stereo unspecified)	i	15.6%	107.5*	-24.8%	i	3.2%
COc1ccc(CCNC(=O)C(=O)NCC(c2cccnc2)N2CCN(c3ccccc3)CC2)cc1 (stereo unspecified)	i	-63.7%	6.3	-4.2%	i	12.6µM*
COc1ccc(CCNC(=O)CCc2c(C)nc3cc(-c4ccccc4)nn3c2C)cc1OC	i	-81.8%	69.7*	2.1%	i	?
CCOC(=O)C(Cc1ccccc1)NC(=O)Cn1nnc(-c2ccc(C)cc2)n1 (stereo unspecified)	?	-2.0%	61.9*	-7.7%	i	0.7%
Cc1ccc(CNC(=O)C(=O)NCC(c2cccnc2)N2CCN(c3ccccc3F)CC2)cc1 (stereo unspecified)	i	-48.2%	1.1	-7.4%	i	14.1µM*
Cc1cc(N2CCN([C@@H]3CN[C@H](C(=O)N4CCSC4)C3)CC2)n(-c2ccccc2)n1	nt	nt	nt	-0.9%	nt	nt
O=C(/C=C/c1cccnc1)c1ccncc1	nt	nt	nt	3.8%	nt	nt
CC(=O)c1cc(-c2ccccc2)n(CC(=O)NCc2ccccc2C)c1C	i	nt	79.7*	nt	nt	nt
COc1ccc(CCN2CCC(Nc3nc4ccccc4n3Cc3ccc(F)cc3)CC2)cc1	nt	-23.2%	94.6*	-9.3%[53.3 µM]	i	?
Cc1ccc2nc(-c3cc(NC(=O)COc4ccc(C)c(C)c4)ccc3Cl)oc2c1	i	2.51µM*	-11.5	-21.2%	i	6.8%
CCCN(CCC)S(=O)(=O)c1ccc(C(=O)Nc2cccc(-c3nc4ccccc4[nH]3)c2)cc1	i	-47.9%	-13.0	-25.9%	i	?
CC(=O)c1ccc(N2CCN(C(=O)C3CCCN(S(=O)(=O)c4ccc(Br)s4)C3)CC2)cc1 (stereo unspecified)	i	-36.7%	25.5	-9.1%	i	0.0%
O=C(Nc1ccc(F)cc1)c1ncn(-c2ccccc2)n1	?	?	1.9	6.3%	i	36.4%
O=C(c1ccc(F)cc1)C1CCN(CCn2c(=S)[nH]c3ccccc3c2=O)CC1	nt	-15.1%	68.0*	5.5%[53.3 µM]	i	-2.3%
CCNC(=O)N1CCN(CCCC(c2ccc(F)cc2)c2ccc(F)cc2)CC1	nt	-23.0%	112.4*!	-29.7%[53.3 µM]	i	-16.9%
Cc1cccc(C)c1Nc1c(-c2ccc(O)cc2)nc2sccn12	i	-16.4%	-1.5	31.6µM*	i	-13.3%
Cc1[nH]c2ccccc2c1C1(O)C(=O)N(Cc2ccccc2Cl)c2ccccc21 (stereo unspecified)	i	-19.8%	105.1*	?	i	-12.3%
COc1ccc(Br)cc1CC1C(=O)Nc2ccccc21 (stereo unspecified)	i	-51.3%	21.9	-18.0%	i	12.6µM*
CN1C(=O)c2ccccc2Sc2ccc(NC(=O)Nc3ccccc3F)cc21	i	-15.9%	-12.7	15.1%	i	-1.7%
CC(C)=C[C@@H]1[C@H](CO[C@@H]2O[C@H](CO)[C@@H](O)[C@H](O)[C@H]2O)C1(C)C	nt	nt	nt	6.3%[53.3 µM]	nt	nt
COC(=O)c1c(NC(=O)c2nc(SCc3ccc(F)cc3)ncc2Cl)sc2c1CCCC2	i	0.0%	-2.5	9.1%	i	-21.2%
O=C1NC(=O)/C(=C/c2ccc(-c3ccc(F)cc3O)o2)S1	nt	nt	62.4*	?	nt	nt
Cc1ccc(NC(=O)CSc2nc3ccc(NC(=O)CCc4ccccc4)cc3s2)c(C)c1	i	-6.8%	-24.5	2.0%	i	4.0%
CC1(C)CC[C@]23CO[C@@]4(CCC5[C@@]6(C)CC[C@H](O[C@@H]7OC[C@H](O[C@@H]8O[C@H](CO)[C@@H](O)[C@H](O)[C@H]8O)[C@H](O)[C@H]7O[C@@H]7O[C@H](CO)[C@@H](O[C@@H]8O[C@H](CO)[C@@H](O)[C@H](O)[C@H]8O)[C@H](O)[C@H]7O)[C@@](C)(CO)C6CC[C@@]5(C)[C@]4(C)C[C@H]2OC2OCC(O)C(O)C2O)C3C1 (stereo partly specified)	nt	nt	nt	8.1%[13.5 µM]	nt	nt
Cc1c(-c2ccc(Cl)cc2)c(=O)oc2c(CN3CCCC3)c(O)ccc12	i	-19.6%	5.4	-11.4%	39.8µM*	-0.2%
